Avidin fluor: compound fluoresces at 488/530 nm on avidin beads; compound fluorescence 488/530 nm, flow cytometry; hits give high values; 220,000 compounds, 0.38% hits; fluorescence (KMESF) at 10 µM; in the data active = fluorescence above about 47
RGS7-Gao: regulators of human RGS7-Galphao interaction. P09471. binding response (% of control), % at 10 µM. 220,000 compounds, 0.35% hits. Multiplexed bead flow cytometry, RGS7-Galphao binding; actives lie on both sides; in the data active = binding response below about 49% or above about 150%; inconclusive = no clear call, values can overlap the other calls; inactive = in between;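 also: fluorescent Galphao held in activated GDP-AlF4 state binding bead-coupled RGS7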
Target sequence (P09471 whole entry, looked up): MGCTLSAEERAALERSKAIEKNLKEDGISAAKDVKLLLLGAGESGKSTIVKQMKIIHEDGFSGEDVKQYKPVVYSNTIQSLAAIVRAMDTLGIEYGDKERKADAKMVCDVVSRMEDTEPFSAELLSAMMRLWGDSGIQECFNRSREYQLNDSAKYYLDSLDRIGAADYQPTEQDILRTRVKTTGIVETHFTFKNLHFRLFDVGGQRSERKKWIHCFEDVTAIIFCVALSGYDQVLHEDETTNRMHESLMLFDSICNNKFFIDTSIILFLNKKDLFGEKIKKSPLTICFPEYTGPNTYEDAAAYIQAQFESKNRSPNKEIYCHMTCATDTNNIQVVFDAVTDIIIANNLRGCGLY
RGS16-Gao: modulates binding between human RGS16 and Galphao | O15492+P09471 | bead-based flow cytometry RGS16-Galphao binding, fluorescence; actives lie on both sides | binding response (% of control), % at 10 µM | 220,000 compounds, 0.38% hits | AID 1441;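 also: Galphao activated by GDP with aluminum fluoride before binding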
GSH fluor: compound fluoresces at 488/530 nm on GSH beads. GSH beads flow cytometry, compound fluorescence 488/530 nm; hits give high values. fluorescence (KMESF) at 10 µM. 190,000 compounds, 0.25% hits; in the data active = fluorescence above about 89;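 also: glutathione beads carrying GST-tagged Bcl family fusion proteins plus one bare bead set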
RGS4-Gao reg: human RGS4-Galphao interaction regulation | 220,000 compounds, 0.33% hits | binding response (% of control), % at 10 µM | P09471 | Multiplexed bead flow cytometry, RGS4-Galphao binding; actives lie on both sides; in the data active = binding response below about 49% or above about 150%; inactive = in between;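 also: fluorescent Galphao activated with aluminum fluoride binding bead-coupled RGS4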
RGS8-Gao reg: modulates binding of RGS8 to human Galphao; multiplexed bead flow cytometry; actives lie on both sides; response (percent of control binding), % at 10 µM; 220,000 compounds, 0.34% hits; in the data active = response below about 60% or above about 140%; inactive = in between;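 also: Galphao activated as the GDP aluminium fluoride complex binding bead-coupled RGS8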
RGS-Gao: RGS4-Galphao interaction regulator (human); RGS4–Galpha-o binding response, % at 10 µM; 1,600 compounds, 99% hits; multiplexed bead flow cytometry, RGS–Galpha-o binding; shares compounds with RGS16-Gao;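 also: fluorescently labeled Galpha-o bound to GDP with aluminium fluoride binding biotinylated RGS beads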
Target sequence (P09471 whole entry, looked up): as above
Target sequence (P49798 whole entry, looked up): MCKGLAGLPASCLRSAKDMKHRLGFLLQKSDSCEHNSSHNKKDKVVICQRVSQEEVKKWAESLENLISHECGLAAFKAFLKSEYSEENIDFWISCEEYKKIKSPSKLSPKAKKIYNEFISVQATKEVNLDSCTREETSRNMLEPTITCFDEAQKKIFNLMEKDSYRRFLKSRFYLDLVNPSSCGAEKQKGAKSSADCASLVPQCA
Biotin-avidin: counter-screen: compounds disrupting biotin binding to avidin beads | inhibition, % at 10 µM | 1,700 tested, under 10 active | AID 1783 | streptavidin beads, fluorescein-biotin binding, flow cytometry | shares compounds with RGS16-Gao;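 active = inhibition above 50%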;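 also: median green fluorescence of gated singlet beads compared with DMSO control wells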
RGS8-Gao confirm: RGS8-Galphao interaction regulation, single point confirmation; shares compounds with RGS16-Gao; bead-based flow cytometry RGS8-Galphao binding, fluorescence; actives lie on both sides; binding response (% of control), % at 10 µM; 1,700 compounds, 3% hits; in the data active = binding response below about 72% or above about 130%; inactive = in between;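 also: Galphao activated as GDP AlF4 complex before binding bead RGS8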
RGS7-Gao confirm: confirmation of regulators of human RGS7-Galphao interaction | AID 1837 | response (percent of control binding), % at 10 µM | bead-based flow cytometry RGS7-Galphao binding; actives lie on both sides | shares compounds with RGS16-Gao | 1,700 compounds, 7.8% hits; in the data active = response below about 75% or above about 130%; inactive = in between;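 also: fluorescent Galphao activated with GDP and aluminum fluoride binding bead-coupled RGS7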
RGS16-Gao conf: confirmation of regulators of human RGS16-Galphao interaction; shares compounds with RGS16-Gao; bead-based flow cytometry, RGS16-Galphao binding; actives lie on both sides; response (% of control binding), % at 10 µM; 1,700 compounds, 4% hits; in the data active = response below about 74% or above about 130%; inactive = in between;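 also: Galphao activated as the GDP aluminium fluoride complex binding bead-coupled RGS16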
RGS4-Gao single: confirmation of regulators of human RGS4-Galphao interaction; shares compounds with RGS16-Gao; RGS4-Galphao binding, multiplexed bead flow cytometry; actives lie on both sides; binding response (% of control), % at 10 µM; 1,700 compounds, 4% hits; in the data active = binding response below about 74% or above about 130%; inactive = in between
RGS19-Gao conf: RGS19-Galphao interaction regulation, single point confirmation; shares compounds with RGS16-Gao; bead-based flow cytometry RGS19-Galphao binding; actives lie on both sides; response (percent of control binding), % at 10 µM; 1,700 compounds, 5% hits; AID 1841; in the data active = response below about 50% or above about 160%; inactive = in between
Each line names hits and unclear results; the compound was inactive in the other large screens (follow-up assays come after a bar, where shown); [ ] = another dose, or the depositor's remark. Only some compounds are listed: those with a hit (about 1.2% of all), similar ones and a draw of the others. Unless noted, no rule for the calls is given here.

COc1cccc(NC(=O)c2ccccc2-c2nc(-c3ccc(F)cc3)no2)c1	none (no result: Avidin fluor, RGS7-Gao, RGS16-Gao, RGS4-Gao reg, RGS8-Gao reg) | Biotin-avidin inactive | RGS8-Gao confirm inactive | RGS7-Gao confirm inactive | RGS16-Gao conf inactive | RGS4-Gao single inactive | RGS19-Gao conf inactive
O=C(O)CCCC(=O)Nc1cccc2cccnc12	Avidin fluor 89, RGS7-Gao 151[activator] | RGS-Gao 107 | Biotin-avidin inactive | RGS8-Gao confirm inactive | RGS7-Gao confirm inactive | RGS16-Gao conf inactive | RGS4-Gao single inactive | RGS19-Gao conf inactive
CN(Cc1cn(C)nc1-c1ccccc1F)CC1CCCCO1 (stereo not drawn)	RGS7-Gao 46 | RGS-Gao 74 | Biotin-avidin inactive | RGS8-Gao confirm inactive | RGS7-Gao confirm inactive | RGS16-Gao conf inactive | RGS4-Gao single inactive | RGS19-Gao conf inactive
COc1ccccc1CNc1nc2nc(C)cc(=O)n2[nH]1	none
CC1(C(=O)N/N=C/c2ccc([N+](=O)[O-])o2)CC1(Br)Br (stereo not drawn)	RGS16-Gao 13 | RGS-Gao 88 | Biotin-avidin inactive | RGS8-Gao confirm inactive | RGS7-Gao confirm inactive | RGS16-Gao conf inactive | RGS4-Gao single inactive | RGS19-Gao conf inactive
O=C(CSc1nc2ccccc2s1)N/N=C/c1ccco1	none
CN1C(=O)/C(=N\OC(=O)c2ccccc2Cl)c2ccccc21	none
CN(CC(=O)N1CCN(c2ncccn2)CC1)S(=O)(=O)c1ccc(Cl)cc1	none
CCc1cc(=O)oc2c(C)c(OCC(=O)N3CCCc4ccccc43)ccc12	RGS8-Gao reg 159.1[activator] | RGS-Gao 133.1 | Biotin-avidin inactive | RGS8-Gao confirm inactive | RGS7-Gao confirm inactive | RGS16-Gao conf inactive | RGS4-Gao single inactive | RGS19-Gao conf inactive
Cc1ccc(NC(=O)CCSc2nnnn2-c2ccc3c(c2)OCO3)cc1C	none
C/C(=N\NC(=O)COc1ccccc1F)c1cc2ccccc2o1	none
CCN(CC)CCN1C(=O)c2ccccc2NC1c1ccc(F)cc1 (stereo not drawn)	none
Oc1c(Br)cc(Br)cc1/C=N/N1CCN(Cc2ccccc2)CC1	Avidin fluor 107, RGS7-Gao 172[activator] | RGS-Gao 112 | Biotin-avidin inactive | RGS8-Gao confirm inactive | RGS7-Gao confirm inactive | RGS16-Gao conf inactive | RGS4-Gao single inactive | RGS19-Gao conf inactive
C/C(=N\NC(=S)NCc1ccccc1)c1ccc2c(c1)OCCO2	RGS7-Gao inconclusive
O=C1c2ccccc2C(=O)c2cc(NC(=O)C3CC3)ccc21	none
O=c1c2ccccc2nc(/C=C/c2ccc(O)cc2)n1CCc1ccccc1	none
Cc1nn(C)c(C(=O)N/N=C/c2cccc3ccccc23)c1Cl	RGS7-Gao 28, RGS4-Gao reg 28, RGS8-Gao reg 38 | Biotin-avidin inactive | RGS8-Gao confirm inactive | RGS7-Gao confirm inactive | RGS16-Gao conf inactive | RGS4-Gao single inactive | RGS19-Gao conf inactive
CC(=O)N1CCc2c(sc(NC(=O)CN3C(=O)c4ccccc4C3=O)c2C(N)=O)C1	RGS7-Gao 156.9[activator] | RGS-Gao 145.7 | Biotin-avidin inactive | RGS8-Gao confirm inactive | RGS7-Gao confirm inactive | RGS16-Gao conf inactive | RGS4-Gao single inactive | RGS19-Gao conf inactive
COc1ccc(NC(=O)CC(NCCc2ccccc2)C(=O)O)c(OC)c1 (stereo not drawn)	none
O=C(N/N=C/c1cc2c3c(c1O)CCCN3CCC2)c1ccccc1O	RGS7-Gao 15, RGS4-Gao reg 25, RGS8-Gao reg 43 | Biotin-avidin inactive | RGS8-Gao confirm inactive | RGS7-Gao confirm inactive | RGS16-Gao conf inactive | RGS4-Gao single inactive | RGS19-Gao conf inactive
COc1ccc(C2C(C(N)=O)=C(C)Nc3nc(-c4ccccc4OC)nn32)cc1OC (stereo not drawn)	none
CCN1C(=O)C(CC(=O)Nc2ccc(C)cc2C)Nc2cc(S(=O)(=O)N(C)C)ccc21 (stereo not drawn)	none
COc1ccc(NC(C)=O)cc1NC(=O)CN1CCN(C(=O)c2ccco2)CC1	RGS8-Gao reg 153[activator] | RGS-Gao 130 | Biotin-avidin inactive | RGS8-Gao confirm inactive | RGS7-Gao confirm inactive | RGS16-Gao conf inactive | RGS4-Gao single inactive | RGS19-Gao conf inactive
CCC(CC)NC(=O)c1cccc([N+](=O)[O-])c1C	RGS16-Gao 237[activator] | RGS-Gao 116 | Biotin-avidin inactive | RGS8-Gao confirm inactive | RGS7-Gao confirm inactive | RGS16-Gao conf inactive | RGS4-Gao single inactive | RGS19-Gao conf inactive
CCOc1c(O)ccc(C2NC(=O)NC(C)=C2C(=O)OC)c1[N+](=O)[O-] (stereo not drawn)	none
CCOC(=O)N1CCN(CC(=O)Nc2c(C(=O)OC)[nH]c3ccccc23)CC1	Avidin fluor 106, RGS7-Gao 175[activator] | RGS-Gao 124 | Biotin-avidin inactive | RGS8-Gao confirm inactive | RGS7-Gao confirm inactive | RGS16-Gao conf inactive | RGS4-Gao single inactive | RGS19-Gao conf inactive
Cn1cc(-c2nnnn2-c2ccc(Cl)cc2)c(=O)c2ccccc21	RGS8-Gao reg 143.7[activator] | RGS-Gao 129.7 | Biotin-avidin inactive | RGS8-Gao confirm inactive | RGS7-Gao confirm inactive | RGS16-Gao conf inactive | RGS4-Gao single inactive | RGS19-Gao conf inactive
COc1ccc(C(c2nnnn2C2CCCC2)N2CCC(C)CC2)c(OC)c1 (stereo not drawn)	RGS7-Gao 174.5[activator], RGS4-Gao reg 188.3[activator] (no result: Avidin fluor, RGS16-Gao, RGS8-Gao reg) | Biotin-avidin inactive | RGS8-Gao confirm inactive | RGS7-Gao confirm inactive | RGS16-Gao conf inactive | RGS4-Gao single inactive | RGS19-Gao conf inactive
N/C(=N\OC(=O)c1ccco1)c1ccc(Cl)cc1	Avidin fluor 63, RGS7-Gao 164[activator] | RGS-Gao 109 | Biotin-avidin inactive | RGS8-Gao confirm inactive | RGS7-Gao confirm inactive | RGS16-Gao conf inactive | RGS4-Gao single inactive | RGS19-Gao conf inactive
O=C(COc1ccc(OCc2ccccc2)cc1)NC1CCOC1=O (stereo not drawn)	none
